Laboratory results reported in PubChem BioAssay AID1845 (The Scripps Research Institute Molecular Screening Center, 2009).
The whole screen tested about 290,000 compounds, of which about 490 (0.17%) were called active. Only a selection was taken, and actives are over-represented in it overall. A number with no mark means an inactive call. No stated cut-off is given here; in the data, active means inhibition above about 37%; inactive means the rest.

Assay: compounds displacing fluorescent DNA intercalator, primary screen, artefact control for HCV NS3 helicase inhibitor project, biochemical, FID fluorescence (AID 1845);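 further: 0% = vehicle and 100% = reference compound; higher means more ethidium bromide displaced from hairpin DNA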
Details: DNA fluorescent intercalator displacement, at 7.9 µM, hits give high values

Point of comparison: `CCN(C(=O)CN1C(=O)/C(=C/c2ccc(F)cc2)SC1=S)C1CCS(=O)(=O)C1` (configuration not stated), inhibition -43.9%. Against it:
- COc1ccc(C(=O)N2CCCCC2C(=O)Nc2ccc(-n3nc(C)cc3C)cc2)o1 (configuration not stated) — higher, -43.5%
- Cc1ccccc1OCC(=O)Nc1nnc(S(=O)(=O)N2CCCC2)s1 — higher, -35.4%
- O=CN1CCN(C(=O)c2ccc3c(c2)OCO3)CC1 — higher, -1.4%
- NC(=O)C1CC(=O)N(c2ccc(OCC(=O)NCc3ccccc3)cc2)C1 (configuration not stated) — higher, -4.26%
- CC(=O)c1cc(CN2CCC(n3nccc3NC(=O)c3ccccc3Cl)CC2)cs1 — higher, -5.43%
- CCOC(=O)c1c(NC(=S)NC)sc2c1CCCC2 — higher, -4.6%
- CCOC(=O)c1c(NC(=S)NC(=O)c2ccco2)sc2c1CCCC2 — higher, 0.98%
- O=C(CNC(=O)OCc1ccccc1)NC1CCCCNC1=O (configuration not stated) — higher, 0.17%
- O=C(O)CCCN1C(=O)C2C3c4ccccc4C(c4ccccc43)[C@@H]2C1=O (some centres not stated) — higher, -12.3%
- CC(C)C[C@H]1CN=C(Nc2ccccc2)N1CC1CCCCC1 — higher, 3.71%
- CCOc1ccc(NC(=O)c2ccc(NC(=O)C3CCCO3)cc2)cc1 (configuration not stated) — higher, -28.7%
- COc1ccccc1/C=N/Nc1nc(C)c(C(C)=O)s1 — higher, -19.2%
- Cc1ccc(S(=O)(=O)N(C)C)cc1NC(=O)C1Cc2ccccc2CN1C(=O)c1ccco1 (configuration not stated) — higher, -29.3%
- CCCNC(=O)c1cnc(-c2ccccc2)nc1-c1ccccc1 — higher, -20.5%
- O=C(c1ccc(Cn2cc([N+](=O)[O-])cn2)o1)N1CCCC1 — higher, -4.09%
- Cc1cccc(OCC(=O)NCCCNC(=O)c2ccccn2)c1 — higher, -16.1%
- COc1ccc(CC(=O)N/N=C(\C)c2ccccn2)cc1 — higher, -6.95%
- COc1ccc(CCNC(=O)C(=O)NCC2OCCN2S(=O)(=O)c2ccc(F)cc2)cc1OC (configuration not stated) — higher, -32.4%
- Cc1ccc(C(=O)N/C(=C\c2cn(S(=O)(=O)N(C)C)c3ccccc23)C(=O)N2CCCC2)cc1 — lower, -52.8%

For `CCOC(=O)c1c(NC(=O)C2CCN(S(=O)(=O)c3ccc(Cl)cc3)CC2)sc2c1CCCC2`, the inhibition was 43.9% (active).
In the case of `CCN(CC)CCOc1ccc2c(c1)C(=NNC(=O)c1ccccn1)c1cc(OCCN(CC)CC)ccc1-2`, the inhibition is reported as 98.8% (active).
